Consider 40 compounds from PubChem BioAssay (Tox21).

Several values for one entry are separate records, joined by “and”; a condition that tells them apart may be missing. Equal entries are not always repeated. Records with an inconclusive call do not appear. Entries that show only a call come without a potency. The source holds several records for some structures; these can differ, active in one and inactive in another. Activity calls are given as the source filed them. Calls come from the whole dose curve.
Potency is the fitted concentration of half-maximal effect.

A short description of the experiment: qHTS assay to identify small molecule agonists of the progesterone receptor (PR) signaling pathway - cell viability counter screen (AID 1346799). Note: nearly all actives have a fitted effect of over 45% in size. Conditions: PR-UAS-bla HEK293T viability, CellTiter-Glo luminescence, 16 h; series mostly up to 92.4 µM. From the text:
National Center for Advancing Translational Sciences [NCATS]
NIH Chemical Genomics Center [NCGC]
U.S. Environmental Protection Agency [EPA]
National Institutes of Environmental Health Sciences [NIEHS]
National Toxicology Program [NTP]
U.S. Food and Drug Administration [FDA]
Progesterone receptor (PR), a nuclear hormone receptor, plays an important role in development, metabolic homeostasis and reproduction. It is activated by the steroid hormone progesterone. Endocrine disrupting chemicals (EDCs) and their interactions with steroid hormone receptors like PR causes disruption of normal endocrine function. To identify the compounds that stimulate PR signaling, a PR-UAS-bla GripTite cell line i.e. PR-UAS-bla HEK293T (Invitrogen, Carlsbad, CA, USA) containing a beta-lactamase reporter gene under the control of an UAS response element was used to screen Tox21 10K compound library. The cytotoxicity of the Tox21 compound library against the PR-bla cell line was tested in parallel by measuring the cell viability using CellTiter-Glo assay in the same wells.
Tox21 Assay Protocol Summary:
PR-UAS-bla HEK293T cells were dispensed at 3,000 cells/5 uL of assay medium containing 2% charcoal stripped FBS per well into black wall/clear-bottom 1536-well plates using a Multidrop Combi (ThermoFisher Scientific, Waltham, MA) dispenser. After the assay plates were incubated at a 37C and 5% CO2 for 6 hr, 23 nL of compounds dissolved in DMSO, positive controls or DMSO only was transferred to the assay plate by a Pintool station (Kalypsys, San Diego, CA). The plates were incubated at 37C and 5% CO2 for 16 hr. Then 1 uL of LiveBLAzer B/G FRET substrate was added using a Flying Reagent Dispenser (FRD, Aurora Discovery, San Diego, CA), the plates were incubated at room temperature for 2 hours, and fluorescence intensity was measured by an Envision plate reader (PerkinElmer, Shelton, CT). For cell viability readout that measures cytotoxicity, 4 uL/well of CellTiter-Glo reagent was added into the assay plates using a FRD. After 30 min incubation at room temperature, the luminescence intensity in the plates was measured using a ViewLux (PerkinElmer) plate reader.
On the technique in general: qHTS replaces the single test concentration by a dilution series.
With `Clc1nc(Cl)c(Cl)c(Cl)c1Cl`, the Potency entry is “inactive”.

Consider `COC(=O)c1ccccc1`, for which the Potency entry was “inactive”.

Consider `C=C(C)C1CC=C(C)CC1` (stereo not given), for which the Potency entry is “inactive”.

As for `S=C(NC1CCCCC1)NC1CCCCC1`, the Potency is 7.7 µM (active).

`CCCCCCCCCC(=O)OC`: the Potency result is “inactive”.

As for `c1cc(N(CC2CO2)CC2CO2)ccc1OCC1CO1` (stereo not given), the Potency entry was “inactive”.

For the compound `COc1ccccc1/C=C/C=O`, the Potency entry was “inactive”.

For `Brc1cc(Oc2cc(Br)c(Br)c(Br)c2Br)c(Br)c(Br)c1Br`, the Potency was 2.18 µM (active) and inactive.

Consider `O=C(c1ccc(OCCN2CCCCC2)cc1)c1c(-c2ccc(O)cc2)sc2cc(O)ccc12`, for which the Potency was 48.6 µM (active) and 68.6 µM (active) and 29.8 µM (active).

In the case of `O=C(OCc1ccccc1)c1ccccc1O`, the Potency result was “inactive”.

`Nc1ccc(Cl)cc1Cl`: the Potency result was “inactive”.

Take `CCC(C)c1ccccc1O` (stereo not given): the Potency result is “inactive”.

With `CC(C)OC=O`, the Potency result was “inactive”.

As to `NNc1ccc(C(=O)O)cc1`, the Potency result is “inactive”.

As for `CNCCCC12CCC(c3ccccc31)c1ccccc12`, the Potency is 19.3 µM (active) and inactive.

In the case of `O=C(c1ccccc1)c1ccccc1O`, the Potency result is “inactive”.

In the case of `CCCCC/C=C/C=C/C=O`, the Potency entry is “inactive”.

On to `CCCCc1oc2ccccc2c1C(=O)c1cc(I)c(OCCN(CC)CC)c(I)c1`, for which the Potency is 19.5 µM (active) and 13.3 µM (active).

Take `Cc1cc2nc3c(=O)[nH]c(=O)nc-3n(C[C@H](O)[C@H](O)[C@H](O)CO)c2cc1C`: the Potency entry was “inactive”.

Turning to `O=CCCCC=O`, the Potency result was “inactive”.

As to `OCCO`, the Potency entry was “inactive”.

For the compound `Cc1c(C(N)=O)cc([N+](=O)[O-])cc1[N+](=O)[O-]`, the Potency entry was “inactive”.

In the case of `CC1=CCC(C(C)(C)O)CC1` (stereo not given), the Potency entry was “inactive”.

With `c1ccc2sc(SSN3CCOCC3)nc2c1`, the Potency entry was “inactive”.

Turning to `CCCC(=O)O`, the Potency entry is “inactive”.

In the case of `Cc1[nH]c(=O)c(C#N)cc1-c1ccncc1`, the Potency is 2.73 µM (active) and inactive.

For `CCOCCOCCO`, the Potency entry is “inactive”.

In the case of `CC1=CC2C3CC(C=C3C)C2C1` (stereo not given), the Potency entry was “inactive”.

Take `CCCCC(CC)COP(=O)(OCC(CC)CCCC)OCC(CC)CCCC` (stereo not given): the Potency entry is “inactive”.

On to `COC(C)COC(C)COC(C)CO` (stereo not given), for which the Potency entry is “inactive”.

In the case of `CCOC(=O)C(C#N)=C(c1ccccc1)c1ccccc1`, the Potency result was “inactive”.

With `O=C(/C=C/c1ccccc1)OCc1ccccc1`, the Potency entry is “inactive”.

On to `OC1CCCCCCCCCCC1`, for which the Potency entry was “inactive”.

`Cn1cnc([N+](=O)[O-])c1Sc1ncnc2nc[nH]c12`: the Potency was 3.83 µM (active) and inactive.

Consider `CCC(C)OC(=O)c1ccc(O)cc1` (stereo not given), for which the Potency entry is “inactive”.

On to `NC=O`, for which the Potency entry was “inactive”.

`O=CCc1ccccc1`: the Potency result was “inactive”.

As to `CCCCNS(=O)(=O)c1ccccc1`, the Potency result is “inactive”.

As to `CN(C)CCN(Cc1cccs1)c1ccccn1`, the Potency result is “inactive”.

Consider `C[Si](C)(C)O[Si](C)(C)C`, for which the Potency result was “inactive”.
